Data from PubChem BioAssay AID686978 (National Center for Advancing Translational Sciences (NCATS), 2013).
In all, about 420,000 compounds went through this assay and about 64,000 (15%) were called active. Another 27% or so got no clear call; they are omitted. Only a sample is shown. Unmarked numbers belong to inactive results. Calls come from the whole dose curve; as a rule, active = well fitted inhibition curve with a large enough effect; inconclusive = small, poorly fitted or top-dose-only effect; inactive = flat fitted curve, though single readings scatter.

Assay: qHTS for Inhibitors of human tyrosyl-DNA phosphodiesterase 1 (TDP1): qHTS in cells in absence of CPT; note: nearly all actives have a fitted effect of over 55% in size
Details: DT40 Tdp1-/- hTDP1 cells, no CPT, ATP luminescence, 48 h; activity change, negative = growth inhibition: at 46.2 µM (top of the series)
In short: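 Growth of hTDP1-complemented DT40 Tdp1-knockout cells is measured by ATP luminescence after at least 48 hr compound exposure at 37 °C, with DMSO substituting for the 20 nM CPT used in the parallel screen.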
% is set by controls: 0 for no effect and ±100 for the full control effect; potency is the fitted concentration of half-maximal effect.

SMILES	Potency	activity change, negative = growth inhibition
O=C(NCC1Cc2cc(F)cc(-c3cnccn3)c2O1)C1COc2ccccc2O1 (configuration not stated)		-7.45%
COc1ccc(C)cc1N(CC(=O)N1CCCC1)S(=O)(=O)c1ccccc1		2.67%
CCN(c1ccccc1)S(=O)(=O)c1ccc(OCC(=O)N2CCCC2)cc1		-17.5%
CC(=O)c1cc(C#N)c(N2CCCCC2)nc1C		-19.2%
CCN(CC)CCCNC(=O)CCc1ccccc1		-0.8%
CC(C)c1ccc(OCC(O)CN2CCN(c3ccccn3)CC2)cc1 (configuration not stated)	10.3 µM (active)	
COc1ccccc1CNc1nc(Nc2ccccc2Cl)c2sccc2n1	7.31 µM (active)	
CCOc1ccc(CN2CCCN(C)CC2)cc1		-0.758%
CO/N=C/c1cn(-c2ccc(Cl)cc2)nn1		1.24%
COc1cc(/C=C/C(=O)OCC(=O)N2CCOCC2)ccc1OCC#N		-18.8%
O=C1/C(=C/c2cccs2)CCc2ccccc21		-26.7%
O=C(CCc1ccccc1)NCc1cccnc1		-13.8%
C/C(=N\N)c1c(-c2ccccc2)c2cc(Br)ccc2[nH]c1=O		-4.4%
COc1ccc(S(=O)(=O)Nc2cc(C)on2)cc1NC(C)=O		9.18%
Nc1nc(Br)c2ccccc2c1-c1ccc(F)cc1		-14.7%
CCc1cc(C(=O)Nc2nnc(C3CC3)s2)sc1C		10.3%
CCC(CC)c1nnc(NS(=O)(=O)Cc2ccccc2)s1		-0.792%
COC(=O)C1(C(=O)OC)C/C=C\CN(S(=O)(=O)c2ccccc2[N+](=O)[O-])CCC1	16.4 µM (active)	
C=CCNc1nnc(SCC(=O)N2CCCCC2)c2ccccc12		4.38%
Cc1ccc(NC(=O)COC(=O)CN2CCSC2=O)cc1F		9.29%
Cc1cccc(C(=O)Nc2nnc(Cc3c[nH]c4ccccc34)s2)c1		-23.7%
O=C(CCSc1ccccc1)NCCSc1ccccn1		-28.3%

SMILES	Potency	activity change, negative = growth inhibition
NC(Cc1ccc(F)cc1)c1csc(Nc2nncc3ccccc23)n1 (configuration not stated)	4.11 µM (active)	
O=C1[C@@H]2C(Cc3ccc(O)cc3)NC3(C(=O)Nc4ccc(F)cc43)[C@@H]2C(=O)N1c1ccc(F)cc1 (some centres not stated)		-7.72%
CC(=O)NC(CC(=O)Nc1nc(-c2ccccc2)c(C(C)=O)s1)c1ccccc1 (configuration not stated)		-17.4%
CCSc1nnc(NC(=O)c2ccc(C)cc2)s1		-4.86%
CC(NS(=O)(=O)c1ccc(Br)cc1)C(=O)NCC1CCCO1 (configuration not stated)		2.85%
C[C@H]1CN([C@@H](C)CO)C(=O)c2cc(-c3cccc(F)c3)cnc2O[C@@H]1CN(C)S(C)(=O)=O		-5.26%
Cn1c(SCC(=O)N2CCCc3ccccc32)nc2ccccc2c1=O	9.2 µM (active)	
C(=N\N1CCN(c2ccccn2)CC1)/C1=C(N2CCOCC2)C(=C/c2ccccc2)/CC1	16.4 µM (active)	
COCCn1c(CN2CCC(Cc3ccccc3)CC2)nc2c1c(=O)n(C)c(=O)n2C	7.31 µM (active)	
COc1cc(Br)cc(/C=N/c2ncn[nH]2)c1O		14.3%
Cc1ccc(OCC(=O)OCc2cc(=O)n3nc(C4CC4)sc3n2)cc1C		0.484%
CCCCn1c(SCC(=O)NCCc2ccc(OC)c(OC)c2)nc2c1c(=O)n(C)c(=O)n2C		-17.6%
Nc1cccc(OCCCCCOc2cccc(N)c2)c1	16.4 µM (active)	
CC(OC(=O)c1cccnc1Cl)C(=O)NC1CCCCC1 (configuration not stated)		0.257%
CSc1nnnn1-c1c(C)cc(C)cc1C		7.83%
C=CCOc1ccccc1CNn1c(C)n[nH]c1=S		-17.6%
CC(C)NC(=O)C(=O)NCCN1CCN(S(=O)(=O)c2ccc(Cl)cc2)CC1		-1.35%
Cc1nnc(Nc2ccccc2F)s1		-0.0224%
COc1cc(N2C(=O)c3ccccc3C2=O)c(Cl)cc1C(=O)OCC(=O)N1CCOCC1		4.59%
COc1cc(NC(=O)c2noc3c2CSc2ccccc2-3)cc(OC)c1OC	8.2 µM (active)	
CCCSc1ncc(Cl)c(C(=O)Nc2c(C(=O)Nc3ccccc3)oc3ccccc23)n1		-8.39%
C[C@@H]1CN([C@H](C)CO)S(=O)(=O)c2ccc(C#C[C@@H](C)O)cc2O[C@@H]1CN(C)Cc1ccc(-c2ccccc2)cc1	6.51 µM (active)	

SMILES	Potency	activity change, negative = growth inhibition
Cc1ccc(CNC(=O)CCNS(=O)(=O)c2ccc(Br)s2)cc1		-15.4%
CC(Oc1ccc2ccccc2c1)C(=O)NNC(=S)NC(=O)c1ccco1 (configuration not stated)	16.4 µM (active)	
CCc1nnc(NC(=O)c2cccs2)s1		-3.32%
CCCN1CCN(CCCNC(=O)c2cnn(-c3ccc(C)cc3)c2-n2cccc2)CC1		-27%
CC(C)(C)NC(=O)/C(=C/c1cccnc1)NC(=O)c1ccco1		2.45%
O=c1[nH]c(CN2CCOCC2)nc2cc(Cl)ccc12		-17.7%
CN(C)C(=O)c1nc2ccc(Cl)cn2c1CN1CCN(c2ncccn2)CC1		-20.4%
CC1CN(C(=O)c2ccccc2NS(=O)(=O)c2cccc([N+](=O)[O-])c2)CC(C)O1 (configuration not stated)		-6.58%
O=C(NCc1ccccc1Cl)C1CCC(CNc2c(N3CCCCC3)c(=O)c2=O)CC1 (configuration not stated)		-1.64%
O=C(Cc1ccc(-n2c(=O)c3sccc3n(Cc3ccc(F)cc3)c2=O)cc1)NCc1ccco1	18.4 µM (active)	
CC(=O)Nc1cccc(C(=O)OCC(=O)c2ccc3c(c2)OCO3)c1		-25.7%
CCOc1ccc(OCC(=O)OC(C)C(=O)NC2CCCCC2C)cc1 (configuration not stated)	inactive	
O=C(O)c1cccc(S(=O)(=O)Nc2ccc(O)cc2Sc2nc3ccccc3s2)c1		-9.84%
COC(=O)CC1=NN(c2ccccc2)C(=O)C1		1.46%
CC1CC(C)(C)NC(=S)N1CCC(=O)N1CCN(Cc2ccccc2)CC1 (configuration not stated)		-5.4%
CCOC(=O)N1CCN(S(=O)(=O)N2CCCC(C(=O)NCCCN3CCC(C)CC3)C2)CC1 (configuration not stated)		21.8%
Cc1ccc(-n2c(SCC(=O)Nc3ccc4c(c3)OCO4)nnc2-c2ccoc2C)cc1		-24.3%
COC(=O)c1sccc1-n1cccc1C(=O)C(=O)N1CCCCC1		-10.5%
Cc1c(NC(=O)Nc2ccc(F)c(Cl)c2)c(=O)n(-c2ccccc2)n1C		-1.88%
CCOC(=O)CSc1nnc(CNC(=O)c2ccco2)n1-c1ccc(F)cc1		6.97%
O=C1CC[C@@H]2CC3(C[C@@H]4CCN1[C@H]24)Nc1cc([N+](=O)[O-])ccc1NC3=NC1CCCCC1 (some centres not stated)		1.51%
Cc1cccc(C(=O)NCCCN(C)CCCNC(=O)c2cccc(C)c2)c1		-2.23%

SMILES	Potency	activity change, negative = growth inhibition
O=C(COC(=O)/C=C/c1cccc(Cl)c1)NCCc1ccccc1		-3.37%
O=C(CN1CCN(Cc2ccc(F)cc2Cl)C1=O)NCc1cccs1		-14.6%
CCOC(=O)N1CCN(C(=O)c2nn(-c3ccc(C)cc3)c(=O)c3c2c2ccccc2n3C)CC1	18.4 µM (active)	
O=C(N[C@@H](Cc1ccccc1)C(=O)OCc1ccccc1)c1nc[nH]c1C(=O)NC1CCNCC1		0.388%
Cc1ccc(-c2cc(N)on2)cc1		-6.95%
Cc1ccc(S(=O)(=O)N2CCOCC2)cc1C(=O)OC1CCCCC1=O (configuration not stated)		-18.6%
COc1ccc(CNC(=O)C(=O)NCC2OCCN2C(=O)c2ccc(OC)cc2)cc1 (configuration not stated)		-16.3%
CCN(Cc1ccccc1)Cc1c(O)ccc2c(=O)c(-c3ccc(Cl)cc3Cl)coc12		6.31%
O=C(CCC(=O)OCC(F)(F)C(F)F)NCc1ccccc1		-4.18%
Cc1cc(-c2nnc(SCC(=O)Nc3ccc(F)cc3)n2N)n[nH]1		21.3%
COc1ccc2oc(=O)c(C(=O)N3CCCc4ccccc43)cc2c1		-27.3%
Cc1cc2c(cc1C)N(Cc1ccccc1)C1=NCCCN12	13 µM (active)	
O=C(NCCCn1ccnc1)/C(=C\c1ccccc1F)NC(=O)c1ccccc1		-16.8%
COc1ccccc1OCc1nnc(SCC(N)=O)n1-c1ccccc1		-2.24%
Cc1ccc(S(=O)(=O)N2CCN(C(=O)Cc3sc(C)nc3-c3ccc(F)cc3)CC2)c(C)c1	18.4 µM (active)	
COC(C(=O)NCc1ccccc1C)c1ccccc1 (configuration not stated)		7.88%
CCCOc1ccc(NC(=O)C2CCCNC2=O)cc1 (configuration not stated)		0.653%
O=C1c2ccccc2-c2ncnc3c(N4CCOCC4)cc(N4CCOCC4)c1c23	10.3 µM (active)	
CC(C)C(C)(C#N)NC(=O)CSc1nc2scc(-c3ccccc3)c2c(=O)[nH]1 (configuration not stated)		-17.6%
CC(=O)N1CC2(C)CN(C(C)=O)CC(C)(C1)C2=O		24.2%
CCOc1ccc(CC(=O)Nc2ccc(S(=O)(=O)Nc3cc(C)on3)cc2)cc1OCC		1.83%
CN(C(=O)CN(CCO)CC(=O)N(C)C(C)(C)Cc1ccccc1)C(C)(C)Cc1ccccc1		-1.77%

SMILES	Potency	activity change, negative = growth inhibition
Cc1cc(=O)n(C)c(=O)n1CCCNc1ccccc1		-23.9%
Cc1ccnc(NC(=O)CCCOc2ccccc2)c1		-0.626%
CC1(C)C(c2cccs2)=[N+]([O-])C2(CCCCC2=O)N1O (configuration not stated)		-15.3%
CC(CCCc1ccccc1)NC(=O)c1nn(-c2ccc(Cl)cc2)nc1CO (configuration not stated)	20.6 µM (active)	
COc1ccc(Br)cc1CN(C)C(=O)C1CC(=O)N(C2CCCC2)C1 (configuration not stated)	23.1 µM (active)	
O=C(Cc1nc2ccccc2[nH]c1=O)c1ccc(Cl)cc1		-23.9%
CCn1c(CNc2ccc(OC)cc2)nnc1SCC(=O)c1ccc(OC)cc1		-21.5%
O=C(NC(=S)Nc1cccc(-c2ccc(CO)o2)c1)c1cccs1	25.9 µM (active)	
CCC1(C)Cc2c(sc3nc(SC)[nH]c(=O)c23)CO1 (configuration not stated)		-2.82%
COc1ccc(-n2c(=O)c(-c3cn(C)c4ccccc34)nc3cnc(OC)nc32)cc1		-3.92%
OCC[C@H]1C[C@H](O)[C@@H](O)[C@]2(CCc3ccccc3O2)O1		-2.75%
COc1ccc(CCNc2ncnc3onc(-c4ccc(Cl)cc4)c23)c(OC)c1	14.6 µM (active)	
O=C(CCCn1c(=O)[nH]c2cc(Cl)ccc2c1=O)NCCN1CCN(c2ccccc2)CC1	23.1 µM (active)	
CCOc1ccc(NC(=O)C/C(C)=N/NC(=O)Cc2cccs2)cc1		-1.31%
CCN(C(=O)COC(=O)/C=C/c1nc2ccccc2s1)C1CCS(=O)(=O)C1 (configuration not stated)		-9.04%
CCc1nnc(NC(=O)c2c(O)c3c([nH]c2=O)CCCC3)s1		-24.8%
CCOC(=O)N1CCN(S(=O)(=O)c2cc3c(cc2C)NC(=O)CO3)CC1		-22.2%
Nc1scc[n+]1Cc1cccc2cccnc12		0.571%
Cc1csc(NC(=O)CSc2nnc(-c3cccnc3)o2)n1		4.46%
